We go through ten compounds from PubChem BioAssay.

SMILES strings stand for the structures. Values joined by “and” are separate entries in the source; they are usually repeats but may differ in a detail not shown here. Equal entries are not always repeated. For some assays here: Entries with a potency or affinity are not part of this list. A structure can be active in one record and inactive in another. Active and inactive are the calls of the source.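 How the source made its calls, unless noted: active means at least 20% inhibition of 6-phosphogluconate dehydrogenase activity; inactive means the rest.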

In assay [1] the target is 6-phosphogluconate dehydrogenase, decarboxylating (Homo sapiens) (UniProt P52209). The assay is described as follows: 6PGD enzyme inhibitors, primary screen, biochemical, human, recombinant enzyme, NADPH absorbance (AID 1159550). The following applies: recombinant 6PGD, NADPH absorbance 341 nm; at 10 µM; stronger effect = higher value.
Sequence of 6-phosphogluconate dehydrogenase, decarboxylating (Homo sapiens) (P52209 whole entry, looked up): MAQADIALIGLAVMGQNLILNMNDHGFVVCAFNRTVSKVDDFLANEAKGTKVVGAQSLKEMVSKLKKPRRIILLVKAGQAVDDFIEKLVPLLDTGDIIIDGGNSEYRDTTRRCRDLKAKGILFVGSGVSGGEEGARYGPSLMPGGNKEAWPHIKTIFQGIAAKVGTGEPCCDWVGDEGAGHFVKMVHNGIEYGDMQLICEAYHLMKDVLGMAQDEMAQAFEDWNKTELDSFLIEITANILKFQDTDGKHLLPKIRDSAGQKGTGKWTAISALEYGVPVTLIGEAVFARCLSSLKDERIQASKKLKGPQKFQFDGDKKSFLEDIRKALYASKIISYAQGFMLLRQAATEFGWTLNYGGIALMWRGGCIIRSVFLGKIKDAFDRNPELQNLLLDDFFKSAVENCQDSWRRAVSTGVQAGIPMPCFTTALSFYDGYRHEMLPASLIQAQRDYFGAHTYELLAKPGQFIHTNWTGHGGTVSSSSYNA
Assay [2] in a line: differential killing of epithelial or mesenchymal cells, primary screen, imaging, PC-3E GFP, TEM4-18 mCherry, co-culture (AID 1345086;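 active means compounds killing one labelled cell type while sparing the other, by normalised counts and ratio limits, not self-fluorescent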;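 on all read-outs here: cells exposed to compound for 72 h before imaging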;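 on red/green cell ratio (normalised): normalised mesenchymal count divided by normalised epithelial count so high means epithelial killing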). As to conditions: imaging cell counts, at 1 µM; for red/green cell ratio (normalised): actives lie on both sides, counts scaled to control wells, 1 = unselective.
Assay [3] in a line: polyglutamine-triggered caspase-3 activation inhibitors, cell-based (AID 1583). As to conditions: polyglutamine-induced caspase-3 activation, cell assay; stronger effect = higher value;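 tested at 10 µM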.
A short description of assay [4]: suppressors of polyQ aggregation in yeast, 75Q-TubU reporter (AID 1593). The following applies: Yeast 75Q polyglutamine aggregation reporter.
Assay [5] can be described thus: rescue of polyQ-huntingtin neuronal dysfunction in worms, whole organism, C. elegans mechanosensory neurons, N-terminal huntingtin (AID 1599). The following applies: touch response, stronger effect = higher value.
Assay [6] can be described thus: inhibitors of mitochondrial cytochrome c release, biochemical, purified mitochondria (AID 1603).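 Further: mouse liver mitochondria challenged with calcium chloride; signal normalized to the plate average as 100%.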 As to conditions: stronger effect = lower value.
The nature of assay [7]: inhibitors of polyQ protein aggregation (AID 1604). As to conditions: polyglutamine-induced protein aggregation inhibition assay; stronger effect = higher value; tested at 2.5 µM.
Assay [8] is described as follows: enhancers of glutamate uptake in motor neurons, MN-1 cell line (AID 1612).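 Further: tested at 1 µM final; 0% = mean of DMSO vehicle wells on each plate; positive means more glutamate uptake than control and negative means less.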 The following applies: MN-1 motor neuron cells, stronger effect = higher value.
Assay [9] in a line: suppressors of polyglutamine aggregation in yeast, 75Q-TubH (AID 1616). As to conditions: S. cerevisiae 75Q-TubH polyglutamine aggregation suppression; stronger effect = higher value.
Assay [10] can be described thus: hESC survival regulators, cell-based (AID 493140; call rule not given here;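 further: cells exposed to compounds for four days before counting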). The following applies: human embryonic stem cell survival screen; stronger effect = higher value.
Assay [11] in a line: liver-stage malaria parasite growth inhibition, primary screen, cell-based, HepG2, luciferase luminescence, HepG2 viability (AID 624349; in the data active means parasite load remaining mostly below about 12%, no sharp cut-off; inactive means mostly above about 10%;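 further: 100% = mean of DMSO negative control wells on the same plate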). The following applies: P. berghei liver stage in HepG2, luciferase luminescence, concentration not given here; parasite load remaining: stronger effect = lower value; viability: measured here: HepG2 viability without parasites.
Assay [12] in a line: survival rescue of mitochondrial mutant cells in low glucose, primary screen, MELAS cybrids, Rieske KO mouse fibroblasts, CellTiter-Glo (AID 1508586;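 active means mean z-score across replicates of 1.96 or higher in either the MELAS or the Rieske mutant cell line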;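 further: z relative to plate mean and SD of compound and empty wells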).
The target of assay [13] is Mitogen-activated protein kinase 7 (Homo sapiens) (UniProt Q13164). Put plainly: ERK5 transactivation activators in reporter cells, primary screen, cell-based, HTS (AID 1508626;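 active means luciferase signal above three times the same-plate solvent-only control wells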;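 further: luciferase driven by Gal4-ERK5 fusion binding five Gal4 sites before minimal TATA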). As to conditions: HeLa Gal4-ERK5 transactivation, 18 h, at 5 µM, stronger effect = higher value.
Sequence of Mitogen-activated protein kinase 7 (Homo sapiens) (Q13164 whole entry, looked up, the tested form may be a part): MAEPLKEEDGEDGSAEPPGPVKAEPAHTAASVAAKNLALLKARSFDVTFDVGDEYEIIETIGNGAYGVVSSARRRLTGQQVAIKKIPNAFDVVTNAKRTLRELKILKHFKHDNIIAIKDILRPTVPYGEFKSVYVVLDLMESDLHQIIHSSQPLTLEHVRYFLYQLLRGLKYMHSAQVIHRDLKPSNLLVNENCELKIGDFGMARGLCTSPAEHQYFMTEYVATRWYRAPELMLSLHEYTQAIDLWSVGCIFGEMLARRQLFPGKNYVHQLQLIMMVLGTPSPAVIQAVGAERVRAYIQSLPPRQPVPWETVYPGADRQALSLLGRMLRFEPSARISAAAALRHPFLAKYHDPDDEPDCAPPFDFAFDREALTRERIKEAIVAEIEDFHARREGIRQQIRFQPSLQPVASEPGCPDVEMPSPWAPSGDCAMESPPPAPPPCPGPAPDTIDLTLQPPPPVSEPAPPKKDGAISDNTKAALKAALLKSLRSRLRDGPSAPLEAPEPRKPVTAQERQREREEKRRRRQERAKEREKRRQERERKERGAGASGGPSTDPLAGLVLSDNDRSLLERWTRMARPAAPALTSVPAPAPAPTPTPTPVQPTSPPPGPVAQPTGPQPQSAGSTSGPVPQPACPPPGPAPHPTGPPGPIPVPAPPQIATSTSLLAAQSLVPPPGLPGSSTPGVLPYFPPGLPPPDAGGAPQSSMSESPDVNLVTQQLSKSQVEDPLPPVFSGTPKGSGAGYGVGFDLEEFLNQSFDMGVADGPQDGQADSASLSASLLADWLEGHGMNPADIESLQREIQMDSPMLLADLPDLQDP
Assay [14] is described as follows: viability rescue of complex I mutant cybrids, primary screen, cell-based, galactose medium, ATP luminescence (AID 1645843;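 active means z-score of at least 1.8 in each of two replicates, scored against plate mean and spread of sample wells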;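 further: positive z means more ATP and so rescue of galactose-driven cybrid death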). As to conditions: complex I mutant cybrid cells, 72 h, stronger effect = higher value.
The nature of assay [15]: sensitizers of A549 cells to miR-34 induction, primary screen, imaging, A549 dox-inducible miR-34, nuclei and caspase counts (AID 1347080;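 active means compounds whose cell count with miR-34 switched on is under 0.7 times the count with it off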). The following applies: A549 miR-34 inducible, Hoechst nuclei count, 48 h.
For assay [16], the target named is NAD(+) hydrolase SARM1 (Homo sapiens) (UniProt Q6SZW1). Put plainly: SARM1 TIR NADase inhibitors, cell lysate, NAD-Glo luminescence (AID 1508614;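 active means compound whose remaining NAD level is above about 45 nM, limit read from the data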). The following applies: SAM-TIR HEK293T lysate NADase, at 1 µM, stronger effect = higher value.
Sequence of NAD(+) hydrolase SARM1 (Homo sapiens) (Q6SZW1 whole entry, looked up): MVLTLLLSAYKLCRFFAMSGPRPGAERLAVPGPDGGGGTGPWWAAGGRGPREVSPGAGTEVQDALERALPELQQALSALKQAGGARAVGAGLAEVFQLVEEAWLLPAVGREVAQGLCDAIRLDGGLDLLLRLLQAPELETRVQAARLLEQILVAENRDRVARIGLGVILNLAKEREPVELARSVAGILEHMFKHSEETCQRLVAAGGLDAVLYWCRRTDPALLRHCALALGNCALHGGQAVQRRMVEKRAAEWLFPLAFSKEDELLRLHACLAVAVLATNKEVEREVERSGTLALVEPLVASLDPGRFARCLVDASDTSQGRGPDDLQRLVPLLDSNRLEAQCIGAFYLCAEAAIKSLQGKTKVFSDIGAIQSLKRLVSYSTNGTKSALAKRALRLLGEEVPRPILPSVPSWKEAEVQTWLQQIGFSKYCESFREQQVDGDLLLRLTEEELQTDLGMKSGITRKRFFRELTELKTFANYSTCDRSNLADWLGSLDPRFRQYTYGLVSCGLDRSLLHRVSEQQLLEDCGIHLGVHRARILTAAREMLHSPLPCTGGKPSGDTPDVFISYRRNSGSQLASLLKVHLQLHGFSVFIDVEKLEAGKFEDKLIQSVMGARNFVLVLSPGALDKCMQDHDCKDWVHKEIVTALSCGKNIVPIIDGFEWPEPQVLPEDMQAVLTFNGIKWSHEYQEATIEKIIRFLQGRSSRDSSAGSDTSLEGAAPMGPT
[17] abbreviates: measured here: epithelial PC-3E GFP cell survival.
The mark [18] stands for this setting: measured here: mesenchymal TEM4-18 mCherry cell survival.

As for `O=C(/C=C/C(=O)Oc1ccccc1C(=O)O)Oc1ccccc1C(=O)O`, in [1], the inhibition was -15.7% (inactive). In addition, the red/green cell ratio (normalised) in assay [2] is 1.09 (inactive). The normalised cell number in [2] (setting [17]) is 1.17; in assay [2] (setting [18]) it was 1.27.
As for `O=c1cc(-c2ccc(O)cc2)oc2cc(O)cc(O)c12`, the results for the inhibition in [3] and in [1] were 0.12% and -0.0494% (inactive), respectively. Moreover, in [4], the score stood at 1.67. For the same compound, the rescue above control in [5] amounted to 2.14. For the same compound, the cytochrome c release ratio in [6] was determined as 3.46. For the same compound, in [7], the inhibition of aggregation is -7.84%. Further, the glutamate uptake change in assay [8] is -6.97%. The aggregation suppression score in [9] was 1.4. Moreover, the survival in assay [10] was 17.8 (inactive). Also, the parasite load remaining in assay [11] was 95.8% (inactive) and 11.3% (inactive) and 116% (inactive). For the same compound, in assay [11], the viability was 94.9% and 100% and 77.5%. In addition, the red/green cell ratio (normalised) in [2] was 0.91 (inactive). The normalised cell number was determined as 1.2 in assay [2] (setting [17]) and 1.09 in [2] (setting [18]). Moreover, the z-score in [12] (MELAS cybrid survival, CellTiter-Glo 48 h, stronger effect = higher value) is -0.412 (inactive); in assay [12] (Rieske KO mouse fibroblast survival, CellTiter-Glo 72 h), 0.346; in assay [14], 2.56 (active) and -0.305 (inactive). Besides, the luciferase signal in assay [13] is 64 AU (inactive).
Regarding `O=C(O)[C@H](O)[C@@](O)(Cc1ccc(O)cc1)C(=O)O`, the inhibition in assay [1] was 12.5% (inactive). Further, the red/green cell ratio (normalised) in assay [2] is 1.3 (inactive). Further, the normalised cell number was 0.73 in assay [2] (setting [17]) and 0.94 in [2] (setting [18]).
Consider `CCCCCCCC/C=C/CCCCCCCCOP(=O)([O-])OCC[N+](C)(C)C`, for which the inhibition in [1] is 17.1% (inactive). The red/green cell ratio (normalised) in assay [2] is 0.71 (inactive). Also, the normalised cell number in assay [2] (setting [17]) is 1.36; in assay [2] (setting [18]), 0.96.
`COC(=O)c1cc(=O)c(O)c2c(O)c(O)ccc2c1`: the inhibition in assay [1] is -4.56% (inactive). In assay [2], the red/green cell ratio (normalised) was 0.88 (inactive). Further, the normalised cell number in [2] (setting [17]) amounted to 1.21; in [2] (setting [18]), 1.06.
Regarding `CN1C[C@H](C(=O)N[C@]2(C)O[C@@]3(O)[C@@H]4CCCN4C(=O)[C@H](Cc4ccccc4)N3C2=O)C[C@@H]2c3cccc4[nH]cc(c34)C[C@H]21`, the values for the inhibition in assay [3] and in assay [1] were -12.1% and 6.21% (inactive), respectively. Besides, the score in assay [4] stood at 1.21. Moreover, the rescue above control in assay [5] amounted to 4.53. The cytochrome c release ratio in assay [6] is 1.48. In addition, the inhibition of aggregation in [7] is 29.7%. The glutamate uptake change in [8] was 15.4%. The compound also had an aggregation suppression score in [9] of 1.29. Further, the survival in assay [10] is 19.1 (inactive). Moreover, in assay [11], the parasite load remaining was 81.1% (inactive) and 61.1% (inactive) and 32.5% (inactive). Besides, in [11], the viability was 69.3% and 88.9% and 89.9%. Further, the red/green cell ratio (normalised) in assay [2] is 1.38 (inactive). Besides, the normalised cell number in [2] (setting [17]) stood at 1.07; in assay [2] (setting [18]), 1.48. Moreover, the fold change in assay [15] (stronger effect = lower value, cell number ratio, induced over uninduced) was 1.02 (inactive) and 0.955 (inactive) and 0.914 (inactive); in [15] (measured here: relative caspase fold change +Dox/-Dox), 1.31 and 1.01 and 2.52. Besides, the cell count in [15] (measured here: total cells with miR-34 induction, stronger effect = lower value) is 7530 and 7990 and 11700; in assay [15] (measured here: total cells without miR-34 induction) it was 7390 and 8360 and 12800. The remaining NAD in assay [16] was 10 nM (inactive). Moreover, the luciferase signal in assay [13] is 32 AU (inactive). The z-score in [14] is -0.125 (inactive) and -0.835 (inactive).
Take `CC1CC[C@@]2(OC1)O[C@H]1CC3C4CC[C@@H]5C[C@@H](O)CC[C@]5(C)C4CC[C@]3(C)[C@H]1[C@@H]2C` (stereo partly specified): the inhibition in [1] was -2.11% (inactive). Besides, the red/green cell ratio (normalised) in [2] is 1.16 (inactive). Besides, the normalised cell number in assay [2] (setting [17]) was determined as 1.03; in [2] (setting [18]) it was 1.2.
As for `CC(=O)NC(C(=O)O)C(C)(C)SN=O` (stereo unspecified), the inhibition in assay [1] was 3.72% (inactive). Further, the red/green cell ratio (normalised) in assay [2] was 1.02 (inactive). Moreover, the values for the normalised cell number in [2] (setting [17]) and in assay [2] (setting [18]) were 1.04 and 1.06, respectively.
The matching figures for `C=CCCCCCCCCCCCC(O)CC(O)CO` (stereo unspecified) (tested in a mixture with another compound): -8.17% (inactive), 0.87 (inactive), 1.32 and 1.14.
As for `CC(C)=CCCC1(C)C=Cc2c(O)c3c(c(CC=C(C)C)c2O1)OC12C(=CCCC1C(C)(C)O[C@@]2(C/C=C(\C)C(=O)O)C(=O)O)C3=O` (stereo partly specified), the inhibition in [1] was 0.371% (inactive). For the same compound, the red/green cell ratio (normalised) in assay [2] is 0.93 (inactive). The normalised cell number in assay [2] (setting [17]) turned out to be 1.16; in assay [2] (setting [18]), 1.08.

The term inhibition denotes the drop in the measured response relative to a control, in per cent. Usually viability stands for the share of living cells, or the viability signal relative to a control.
